In the library only some 14% were active in any assay of this set; here they are far more common.
Sm TGR inh – blocks Schistosoma mansoni thioredoxin glutathione reductase. Potency, µM (titrated, usually from 114 µM), for the others: at the top dose activity change, negative = inhibition, usual class: inhibitors. purified TGR, DTNB reduction, TNB absorbance 405 nm. actives 3% (n = 360,000); note: potency is the fitted concentration of half-maximal effect; nearly all actives have a fitted effect of over 60% in size
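TGR 20 nM + NADPH 100 uM (dispensed conc.), cpd preinc 15 min RT; start with NADPH (500 uM addition) then DTNB (15 mM addition). Kinetic TNB absorbance, 405 nm filter. Four-parameter Hill fit across titration.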
Giardia FBPA inh – Giardia lamblia aldolase inhibition. A8B2U2. purified Giardia FBPA. Potency, µM (series often up to 59.6 µM), for the others: at the highest dose activity, negative = inhibition, hits mostly inhibitors. actives 0.71% (n = 290,000). AID 2451; note: potency is the fitted concentration of half-maximal effect; nearly all actives have a fitted effect of over 55% in size
Target sequence (A8B2U2 whole entry, looked up): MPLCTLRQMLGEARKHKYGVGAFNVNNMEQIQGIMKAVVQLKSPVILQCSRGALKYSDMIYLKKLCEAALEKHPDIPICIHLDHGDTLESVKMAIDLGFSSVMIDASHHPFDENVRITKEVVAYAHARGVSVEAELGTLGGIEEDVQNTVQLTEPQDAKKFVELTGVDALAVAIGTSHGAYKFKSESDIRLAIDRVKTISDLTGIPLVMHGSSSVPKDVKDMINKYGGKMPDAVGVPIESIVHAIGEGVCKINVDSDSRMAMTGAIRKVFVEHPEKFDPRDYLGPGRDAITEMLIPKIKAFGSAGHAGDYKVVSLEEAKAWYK
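Giardia FBPA (40 nM reagent) was preincubated 10 min at RT with compound (up to 57.5 uM final), then substrate plus GAPDH/TPI/NAD/arsenate coupling system with diaphorase/resazurin was added; resorufin fluorescence (525/598 nm) was read after 20 min.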
Pf growth 48h – inhibits P. falciparum growth in the first generation, 48 h; P. falciparum luciferase growth in erythrocytes, 48 h; Potency, µM (series often up to 28.7 µM), for inactives: at the top dose activity change, negative = inhibition, usual class: inhibitors; actives 5.9% (n = 310,000); note: potency is the fitted concentration of half-maximal effect
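Compounds are pin-transferred into medium, infected erythrocytes (2% hematocrit, 0.1% parasitemia final) are added, and plates sit one parasite generation at 37 C in 5% CO2. Detection reagent is then added and luminescence measured.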
HCMV inh – human cytomegalovirus inhibition. activity change, negative = inhibition, % at 57.5 µM. actives 4.5% (n = 410,000). HFF cells, HCMV-luciferase reporter, 72 h; active compounds read low; in the data active = activity change below about -60%; inconclusive = no clear call, values can overlap the other calls; inactive = above about -39%
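After 16 h attachment at 37C, HFF cells received test compound and HCMV-luciferase (1 PFU/cell); reporter luminescence read 72 h later, data normalized against buffer-only and known inhibitor Salinomycin.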
Pf growth 96h – P. falciparum growth inhibition at 96 hour, primary screen for plastid delayed-death inhibitors | Potency, µM (doses to about 28.7 µM), without a hit: at the top dose activity change, negative = inhibition, most hits filed as inhibitors | actives 6.9% (n = 320,000) | AID 504834 | P. falciparum luciferase reporter growth, 96 h; note: potency is the fitted concentration of half-maximal effect
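P. falciparum expressing integrated firefly luciferase, in erythrocytes at 2% hematocrit, 0.05% parasitemia, incubated with compounds 96 h at 37 C, 5% CO2. Growth inhibition read as loss of luminescence; two-generation exposure targets delayed-death apicoplast inhibitors.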
* hit, by the source's call; u = inconclusive; x = no result given; ! = not active in a repeat; [ ] = remark or other dose. Unless noted, calls come from the whole dose curve; as a rule, active = well fitted curve in the direction sought with a large enough effect; inconclusive = small, poorly fitted or top-dose-only effect, or another doubt; inactive = no such curve, though single readings can be large; an effect the other way counts as inactive or inconclusive. % is set by controls: 0 for no effect and ±100 for the full control effect.

SMILES	Sm TGR inh	Giardia FBPA inh	Pf growth 48h	HCMV inh	Pf growth 96h
CCc1ccc(N(CC(=O)NCc2ccco2)C(=O)CCC(=O)Nc2ccccn2)cc1	-7%	4%	0%	-31	-5%
Cc1ccc(NC(=O)c2cnccn2)nc1	0%	x	19%	x	-8%
Cc1ccsc1C(=O)OCC(=O)c1ccc(OC(F)F)cc1	-12%	x	72%	-14	45%
CCOc1ccccc1NC(=O)CSc1nc(=O)n(CCN2CCOCC2)c2c1CCCC2	5%	x	u	-81*	u
Cc1ccc(NC(=O)C(OC(=O)c2ccc(F)cc2)c2ccccc2)cc1Cl (stereo unspecified)	-6%	-6%	u	26	-104%
C=CC(=O)NCCCc1cc(C(C)(C)C)c(O)c(C(C)(C)C)c1	-30%	-4%	12µM*	-96*	0%
NCCC[C@@H](CC(=O)N[C@@H]1CCNC[C@H]1C(=O)N[C@H](CC(=O)N[C@@H](CCC(=O)O)CC(=O)O)Cc1ccccc1)NC(=O)C[C@H](Cc1ccccc1)NC(=O)[C@@H]1CCCC[C@H]1N	x	-24%	x	x	x
CC(C)Oc1cc(F)ccc1-c1cc(C(=O)NCc2cccnc2)[nH]n1	x	x	x	-24	x
COC(=O)C[C@H]1C=C[C@H](NC(=O)c2ccccn2)[C@@H](CO)O1	x	x	x	-13	x
O=C1c2cccc3cc([N+](=O)[O-])cc(c23)C(=O)N1CCN1CCCC1	-17%	-6%	9.3µM*	-100*	u
COc1ccc(CN(C)C(=O)/C=C/c2ccc(S(=O)(=O)N3CCOCC3)cc2)cc1F	-1%	x	12µM*	-29	u
Cc1ccc(S(=O)(=O)NCc2ccco2)cc1C	-20%	3%	36%	-20	23%[5.75 µM]
Cc1cc(C)c(C#N)c(OCC(=O)c2ccc(Br)cc2)n1	11%	-1%	u	81	4.7µM*
CCCCCCCCN[C@@H](C)[C@H](O)c1ccc(SC(C)C)cc1	x	-2%[21.7 µM]	x	x	x
Clc1ccc(C2Nc3cccc4cccc(c34)N2)c(Cl)c1	x	x	x	-18	x
Cc1ccc(S(=O)(=O)c2nnn3c2nc(NC2CCCCC2)c2sccc23)cc1C	11%	x	x	-92*	x
COC(=O)c1sccc1NC(=O)c1ccccc1	0%	6%	u	94	0%
COc1ccc(CCNC(=O)CCc2cn(C)c3ccccc23)c(OC)c1OC	6%	-12%	12µM*	u	u
Cc1cc(Nc2cccc(Cl)c2)nc(NCc2ccccc2)n1	5%	-2%	0.74µM*	-77*	0.47µM*
Cc1ccnc(SC2CC(=O)N(c3ccc([N+](=O)[O-])cc3)C2=O)n1 (stereo unspecified)	22µM*	-8%	-12%	14	-17%
CC(C)NC[C@@H](O)c1ccc(O)c(O)c1	u	7.1µM*	-15%	-28	-1%
COc1ccc(C(=O)N2CCc3cc4c(cc3C2C)OCCCO4)cc1 (stereo unspecified)	-17%	-7%	u	-8	13µM*
O=C(NCc1ccco1)c1cc2ccccc2c(=O)o1	u	0%	12%	-36	-1%
CN(/N=C/c1ccc(-c2ccc([N+](=O)[O-])cc2)o1)c1ccccc1	-12%	1%	43%	-18	-8%
Cc1ccc(NC(=O)CSc2ccc(-c3ccccn3)nn2)cc1	2%	-8%	u	65	u
SMILES	Sm TGR inh	Giardia FBPA inh	Pf growth 48h	HCMV inh	Pf growth 96h
COc1ccc(C(=O)N2c3ccc(F)cc3CCC2C)cc1OC (stereo unspecified)	-5%	-2%	u	40	x
CCNc1ncc2nc(-c3ccc(Cl)cc3)c(=O)n(C3CC3)c2n1	x	0%	x	x	x
CCOC(=O)Nc1ccc2nc3n(c(=O)c2c1)CCCCC3	-29%	-3%	34%	-24	0%
CCCCCCOC(=O)C[N+](C)(C)CCOC1CC2CCC1(C)C2(C)C (stereo unspecified)	-12%	4%	1.7µM*	-19	0.74µM*
Cc1ccc(C(=O)NCCN(C)C)c(C)c1	5%	0%	-1%	54	8%
O=C(CCN1C(=O)/C(=C/c2ccccc2F)SC1=S)Nc1ccccn1	-4%	0%	46%	32	u
CCOc1ccccc1-c1cc(C(=O)N/N=C/c2ccc3c(c2)OCO3)c2ccccc2n1	1%	-1%	2.3µM*	7	x
C[C@H](NC(=O)[C@@H]1CSC2c3ccccc3C(=O)N21)C(=O)NCc1c(F)cccc1Cl (stereo partly specified)	0%	x	u	0	12µM*
COc1ccc(CN(C)CCCn2cnc3c(OCc4ccccc4)ncnc32)cc1	x	x	x	-97*	x
CCCCCCCC/C=C\CCCCCCCC(=O)NCCO	-18%	-2%	2.9µM*	1	2.6µM*
COc1cc(C(=O)Nc2nc(OC)c(-c3ccccc3)c(OC)n2)cc(OC)c1OC	-2%	-6%	u	6	x
CC(C)C[C@H]1CN=C(Nc2ccccc2)N1CC1CCCC1	5%	0%	u	17	u
CC1CCc2c(sc(NC(=O)c3cccs3)c2C(=O)O)C1 (stereo unspecified)	-12%	6%	100%	-79*	28%
c1cncc(-c2nc(-c3ccco3)cs2)c1	7.9µM*	-16%	44%	6	x
COC(=O)c1ccccc1NC(=S)N(Cc1ccc2c(c1)OCO2)Cc1cc2ccc(C)cc2[nH]c1=O	1%	-3%	9.3µM*	u	u
CCN(C(=O)COC(=O)c1ccccc1NCCO)c1cccc2ccccc12	-1%	x	u	-15	10µM*
Cc1ccc(S(=O)(=O)N2CCN(C(=O)CSCc3ccc(C(C)C)cc3)CC2)cc1	-4%	x	9.3µM*	u	u
CCc1ccc(/C=C/c2c[nH]c3ccccc23)[n+](CC)c1	-5%	-6%	0.21µM*	-97*	0.074µM*
O=[N+]([O-])c1ccccc1/C=N/Nc1nccnc1Cl	3%	-1%	92%	79	237%
Cc1ccc(NS(=O)(=O)c2ccc(NC(=O)c3cccc(NC(=O)C(C)C)c3)cc2)cc1	0%	3%	17%	-34	1.7µM*
O=C(NCc1ccco1)[C@@H]1CSC2c3ccccc3C(=O)N21 (stereo partly specified)	32µM*	-7%	9%	-18	x
CC(C)c1ccc(OCC(=O)NNC(=O)c2cnccn2)cc1	-1%	-21%	u	-17	10µM*
CCOC(=O)c1sc(N2C(=O)C(O)=C(C(=O)c3ccco3)C2c2ccc(C)o2)nc1C (stereo unspecified)	7.9µM*	-30%	-6%	-22	u
CCOC(=O)c1sc(=S)n(-c2ccc(Cl)cc2)c1SC	0%	-5%	u	-38	0.93µM*
COc1ccc(CCCc2n[nH]c(=S)o2)c(C)c1	12%	8%	24%	-35	23%

Bioassay records: PubChem, National Center for Advancing Translational Sciences (NCATS)
